# Source: PubChem BioAssay AID2540 (Sanford-Burnham Center for Chemical Genomics, 2010)
# The whole screen tested about 330,000 compounds, of which about 4,100 (1.2%) were called active. The list comes from a sample in which actives are over-represented; it also holds similar structures and randomly drawn compounds. Unmarked numbers belong to inactive results. Cut-off read from the data, not from the text of the source: active = inhibition above about 50%; inactive = the rest.
# Molecular target: Sentrin-specific protease 8 (Homo sapiens) (UniProt Q96LD8)
# Sequence (Q96LD8 whole entry, looked up): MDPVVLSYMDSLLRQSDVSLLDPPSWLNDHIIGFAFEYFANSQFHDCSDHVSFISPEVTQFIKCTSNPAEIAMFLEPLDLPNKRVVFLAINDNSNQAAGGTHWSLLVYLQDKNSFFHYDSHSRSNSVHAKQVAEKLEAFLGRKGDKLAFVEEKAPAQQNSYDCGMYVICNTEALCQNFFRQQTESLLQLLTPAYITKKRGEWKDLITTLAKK
# Assay: blockers of human SENP8 peptidase activity – biochemical, luminescence, primary screen (AID 2540)
# Conditions: purified SENP8, Z-RLRGG-aminoluciferin cleavage, at 10 µM, hits give high values
row,SMILES,inhibition
1,COc1ccc(CCNC(=O)C2CCCN2C(=O)Nc2ccccc2)cc1OC (configuration not stated),-4.97%
2,O=c1c2ccccc2ncn1/N=C/c1ccccc1,80.9% (active)
3,CN1CCN(Cc2nc3cc(NC(=O)COc4ccc([N+](=O)[O-])cc4)ccc3n2C)CC1,0.315%
4,COc1ccc(CN2CCN(C(=O)c3cc(C4CC4)nn3-c3ccccc3)CC2)cc1F,-8.29%
5,Cc1cccc(CN2CCC(CNC(=O)Nc3ccc(F)c(Cl)c3)CC2)c1,-1.33%
6,O=C(COc1ccc2c(c1)CCC2)N1CCN(c2ccc(F)cc2)CC1,-17.5%
7,O=C1c2ccccc2C(=O)N1Cc1cc(-c2ccccc2Cl)no1,2.3%
8,Cc1cccc(NS(=O)(=O)c2ccc(C)c(C(N)=O)c2)c1,0.196%
9,CCOC(=O)c1ccc(NC(=O)c2c(NCc3ccccc3)[nH]c(=O)[nH]c2=O)cc1,0.312%
10,CCCCCc1ccc(-c2ccc(OCC)cc2)nc1,-5.58%
11,O=C(O)/C=C/C(=O)NNc1ccc([N+](=O)[O-])cc1,69.3% (active)
12,COc1cc(-c2nnc(Cn3cc(C(F)(F)F)ccc3=O)o2)cc(OC)c1OC,-4.14%
13,O=C(O)C(F)(F)C(NCc1ccccc1)c1ccccc1 (configuration not stated),-6.64%
14,O=C(/C=C/c1ccco1)Nc1ccc(Oc2ccccc2)cc1,58.9% (active)
15,COc1ccccc1CNC(=O)[C@@H]1CCCN1C(=O)[C@@H]1Cc2ccccc2CN1C(=O)OC(C)(C)C,-1.1%
16,CC(Sc1nncn1C)C(=O)NCCC1=CCCCC1 (configuration not stated),5.55%
17,CC(C)Cn1c(N)c(C(=O)NCc2cccs2)c2nc3ccccc3nc21,90% (active)
18,O=C(CCCCO)c1ccc(O)c(Cl)c1,-4.6%
19,Cc1noc(C)c1/C=N/Nc1ccc2ccccc2n1,-8.03%
20,COc1ccc(N=C(C)c2sc3ccccc3c2O)cc1,74% (active)
21,Cc1nnc(SCc2ccc(C(=O)c3ccc(Cl)cc3)o2)n1-c1ccccc1,-8.59%
22,CCC(CO)Oc1cc(NCc2ccccc2)c2ncn(C3CCCC3)c2c1 (configuration not stated),-0.274%
23,O=C(Nc1nc2ccc([N+](=O)[O-])cc2s1)c1ccncc1,87.5% (active)
24,Cc1c(Br)c([N+](=O)[O-])nn1CC(=O)N1CCN(Cc2ccccc2)CC1,-7.38%
25,Cc1ccc(C(c2nnnn2CS(=O)(=O)c2ccc(C)cc2)N2CCC(C)CC2)cc1 (configuration not stated),4.98%
26,c1ccc2sc(NN=C3CCCC3)nc2c1,72% (active)

row,SMILES,inhibition
1,Cc1ccc(C)c(NC(=O)CSc2nc3c(oc4ccccc43)c(=O)n2-c2ccccc2)c1,-0.496%
2,CN(C(=O)Nc1ccc(Cl)cc1)n1cnc2ccccc2c1=O,-6.28%
3,S=c1[nH]nc(-c2cc(-c3ccccc3)n[nH]2)n1/N=C/c1c2ccccc2cc2ccccc12,-9.93%
4,COC(=O)c1cccc(N(CC(=O)NCC2CCCO2)C(=O)CCC(=O)Nc2cc(C)on2)c1 (configuration not stated),-7.21%
5,COc1ccccc1N1CC(O)=C(c2nc3ccccc3s2)C1=N,-8.72%
6,O=C(NCCO)C(=O)NCC(c1ccc2c(c1)OCO2)N1CCN(c2ccc(F)cc2)CC1 (configuration not stated),-0.025%
7,CCN(C(=O)COC(=O)CCC(=O)c1cccs1)C1CCCCC1,-2.61%
8,C=CCOc1ccc(/C=C2\SC(=S)N(CCC(=O)O)C2=O)cc1,97.6% (active)
9,COc1ccccc1OC(C)C(=O)Nc1ccc(S(=O)(=O)Nc2nccs2)cc1 (configuration not stated),-3.08%
10,Cc1cc(O)cc(O)c1C(=O)Cc1cnn(-c2ccccc2)c1,-5.32%
11,COc1cccc(/C=C/c2ccc3ccccc3n2)c1OC(C)=O,17.7%
12,Cc1ccc(S(=O)(=O)N2CCCCC2)cc1C(=O)N1CCN(CCO)CC1,4.2%
13,COc1ccccc1NC(=O)C1=C(C)Nc2nc3ccccc3n2C1c1cccs1 (configuration not stated),-5.43%
14,CCCCC(CC)C(=O)Nc1ccc(Cl)cn1 (configuration not stated),7.93%
15,CC(OC(=O)CNC(=O)c1cccc(F)c1)C(=O)NC1CCCCC1C (configuration not stated),-11.2%
16,NC(=O)[C@H]1CC2(CC(c3cccc(NC(=O)[C@H]4CCC(=O)N4)c3)=NO2)CN1C(=O)c1ccccc1C(=O)c1ccccc1 (some centres not stated),2.84%
17,CC(CCc1ccc(O)cc1)NCc1ccc(Cl)cc1Cl (configuration not stated),-5.92%
18,Cc1cc(N=Nc2ccc3ccccc3c2)ccc1O,95.5% (active)
19,CC1=NN(C(N)=S)C(=O)C1N=Nc1cc(Cl)ccc1Cl (configuration not stated),70.4% (active)
20,Cc1cc(=O)n2[nH]c(-c3cccc(Cl)c3)cc2n1,-14%
21,COc1ccc(N2C(=O)CCC(C(=O)Nc3ccccn3)C2c2ccc(OC)c(OC)c2)cc1 (configuration not stated),-4.67%
22,C/C(=N\NC(=O)CNC(=O)C(c1ccccc1)c1ccccc1)c1ccc(C)cc1,-7.34%
23,CCOc1ccc(NC(=S)N2CCC(NC(=O)c3ccccc3)CC2)cc1,-6%
24,O=C1N/C(=C/c2cccs2)C(=O)N1Cc1ccc(F)cc1,-10%
25,COc1ccc(NC(=O)C2COc3ccccc3O2)cc1 (configuration not stated),-15.1%
26,COc1ccc(NC(=O)CNc2cc(S(=O)(=O)N3CCOCC3)ccc2N2CCOCC2)c(OC)c1,7.93%

row,SMILES,inhibition
1,CCCNC(=O)COc1coc(CN2CCN(Cc3ccccc3)CC2)cc1=O,-2.92%
2,C/C(=N/OC(=O)c1cccc(C(F)(F)F)c1)c1cnccn1,-12.8%
3,Cc1cc(/C=N/NC(N)=O)c(C)n1C1CCCCC1,-15.2%
4,CCC(=O)c1ccc(OCC(=O)OCC(=O)NC2CCCCCC2)cc1,-0.587%
5,COC(=O)Cc1ccc(OCC(=O)NC2CCCC2)cc1,-7.77%
6,O=C(c1cnn(-c2ccc(Cl)cc2)c1)c1ccccc1O,91.4% (active)
7,COc1ccc(OC)c(NC(=O)c2cnn(-c3ccccc3Cl)c2NC(=O)c2ccco2)c1,7.71%
8,O=C(O)c1cc(S(=O)(=O)N(Cc2ccccc2)c2ccccc2)ccc1Cl,3.75%
9,CC(C)NC(=O)/C(C#N)=C\c1ccc(N(C)C)c(Br)c1,-4.03%
10,O=c1oc2cc(O)ccc2cc1-c1ccc(F)cc1,95.4% (active)
11,Cc1ccc(OCc2nc3ccccc3n2C)cc1,51.5% (active)
12,NC1=NN(c2cccc(C(=O)O)c2)C(=O)C1,-5.54%
13,Cc1cccc(C2=N/C(=C/c3cccs3)C(=O)O2)c1,-4.38%
14,COC(=O)CSc1ncnc2c1cnn2-c1ccc(C)cc1C,6.59%
15,COc1ccc2c(c1)C=CC1(O2)N(CCO)c2ccccc2C1(C)C (configuration not stated),0.788%
16,Oc1ccccc1-c1cc(-c2ccc(Cl)cc2)n[nH]1,89.8% (active)
17,COC(=O)CNC(c1ccccc1Cl)c1cc(Br)ccc1NC(=O)CCN1CCOCC1 (configuration not stated),-4.92%
18,COc1ccc(C(=O)OCC(=O)c2cc(C)n(CC3CCCO3)c2C)cc1[N+](=O)[O-] (configuration not stated),-17.7%
19,O=C(CCc1ccccc1)Nc1ccc(NC(=O)C2CC2)nc1,-0.592%
20,COc1ccc(OC)c(NC(=O)Cn2c(=O)oc3ccccc32)c1,-1.75%
21,CC(=O)Nc1cccc(-c2csc(Nc3cccc(C)n3)n2)c1,90.4% (active)
22,COc1ccc(OC)c(-c2csc(-c3cccs3)n2)c1,-5.23%
23,O=c1c2cc(-c3ccccc3)sc2nc2n1N=C(c1cccs1)CS2,57.5% (active)
24,CCCN1CC=C2C(C#N)=C(N)C(C#N)(C#N)C(c3cc(OC)ccc3OC)C2C1 (configuration not stated),0.594%
25,COc1ccccc1C(=O)Nc1ccc(NC(=O)c2ccco2)c(C)c1,42.6%
26,CC(=O)Nc1ccccc1NC(=O)c1cc(C)cc(C)c1,-8.13%

row,SMILES,inhibition
1,COc1cccc(-c2nc3cc(C)ccc3o2)c1,96.2% (active)
2,O=C1c2ccccc2-c2ncnc3c(N4CCOCC4)cc(N4CCOCC4)c1c23,-2.88%
3,CCCCN1Cc2c(nc3cc(-c4ccccc4)[nH]n3c2=O)C1=O,1.85%
4,N/C(=N\OC(=O)CCC1CCCCC1)c1ccccn1,70.6% (active)
5,CCN1C(=O)C(C(=O)NC(C)c2ccccc2)C2CC1(C)Oc1ccccc12 (configuration not stated),7.17%
6,CCOC(=O)c1sc(NC(=O)c2sc(C)nc2C)nc1C,13.7%
7,O=C(Nc1ccn(Cc2ccccc2F)n1)c1ccc(COc2ccc(Cl)cc2Cl)o1,8.53%
8,CCN1CCCC1CNC(=O)Cn1cnc2ccc(S(=O)(=O)N3CCC(C)CC3)cc2c1=O (configuration not stated),3.55%
9,O=C(NCC(=O)N1CCN(c2ccccc2O)CC1)c1ccc2ccccc2c1,-4.96%
10,Cc1cccc(NC(=O)/C=C/c2ccc3c(c2)OCO3)n1,73.5% (active)
11,CS(=O)(=O)n1nc(-c2ccco2)nc1N,0.284%
12,COc1ccccc1N=Cc1c(O)c2ccccc2oc1=O,58.3% (active)
13,Cc1ccsc1C(=O)NC1CCCCC1C (configuration not stated),-2.42%
14,Nc1nonc1-c1noc(-c2ccc(Br)o2)n1,-7.25%
15,Cc1ccc(C)c(-n2c(SCC(=O)O)nc3sc4c(c3c2=O)CCCC4)c1,-9.61%
16,COc1ccc2[nH]c(C(=O)Nc3ccccc3Cl)cc2c1,-24.6%
17,NNC(=O)c1cnn(-c2ccccc2)c1C(F)(F)F,-1.96%
18,O=C(CSc1ncnc2c1nnn2Cc1ccc(F)cc1)NC1CCCC1,-8.4%
19,Cc1ccc(Nc2cc(C)nc3c(C)ccc([N+](=O)[O-])c23)cc1,-13.4%
20,O=C(Nc1ccccc1)c1ccc2c(c1)OCCCO2,75.9% (active)
21,O=C(Nc1ccc(-c2csc(Nc3cccc(C(F)(F)F)c3)n2)cc1)c1cccc(C(F)(F)F)c1,2.09%
22,O=c1c(-c2ccccc2)coc2cc(O)ccc12,55% (active)
23,Fc1ccc2nc(Nc3nc4c(s3)CCCC4)sc2c1,3.05%
24,COc1ccccc1-c1nnc(-c2ccc(F)cc2)o1,24.5%
